Measurements as given in PubChem BioAssay (NCI).
About 79,000 compounds went through this panel and 15% of them were active in at least one assay; those are over-represented in the sample as a whole. Activity calls are given as the source filed them. Rule as the data show it: active = growth inhibition above about 70%; inactive = the rest.

Test: NCI Yeast Anticancer Drug Screen. Data for the bub3 strain (AID 167)
Settings: S. cerevisiae bub3 mutant strain, at 50.0 µM, stronger effect = higher value
Method in brief: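 Whole-cell yeast assay. The mutant strain was incubated with compounds, and growth inhibition was determined by comparison with vehicle-treated cells.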

Structure (SMILES)	growth inhibition
CC(C)=CCNc1nc(Cl)nc2nc[nH]c12	-19.4% (inactive)
BrC1CC2CCCCC2CC1Br (stereo not given)	8.8% (inactive)
CC(C)OC(=O)C1CCC(=O)N1 (stereo not given)	19% (inactive)
COc1cc(O)c2c(c1)C(=O)c1cc(C)cc(O)c1C2=O	-26.2% (inactive)
CC(=O)Oc1cc2oc([O-])c[n+]2c2ccccc12	12.6% (inactive)
CCc1ccc2[nH]nc(CCC(=O)O)c(=O)c2c1	-23.2% (inactive)
O=c1c(Cl)cc(Cl)cn1S(=O)(=O)c1ccc([N+](=O)[O-])cc1	97.7% (active)
O=[N+]([O-])c1cc(O)ccc1O	-1% (inactive)
CCCCC(CC)COCCC(=O)O (stereo not given)	-19.8% (inactive)
CC(CC(=N)N)NC(=O)C1CCC(N)=N1 (stereo not given)	-14.2% (inactive)
CCCCC(=O)N1SC(NC(=O)OC)=Nc2ccccc21	92.4% (active)
COc1ccc(/C=C2/C(=O)N(c3ccccc3)N=C2C)cc1	16.7% (inactive)
CCOC(=O)c1ccc(C#N)cc1	-15.7% (inactive)
Cc1ccc(NC(=O)C2CCN(C)CC2)cc1	-8.7% (inactive)
CCC(O)(C#CCl)CC	-29.1% (inactive)
COc1ccc2c(c1)CC1(CC2)CCN(CCCN(C)C)CC1	-9.7% (inactive)
O=C(CCCc1ccc([N+](=O)[O-])cc1)c1ccccc1	3.5% (inactive)
Cc1cc(C)c(/C=N/NC(=O)NN)c(C)c1	2.8% (inactive)
CC(=O)N(C)c1ccc(N)cc1	31.8% (inactive)
COc1cc(-c2ccc(N=Nc3ccc(N)nc3N)c(OC)c2)ccc1N=Nc1ccc(N)nc1N	-1.45% (inactive)
